# Reference: PubChem BioAssay (EPA / NIEHS)
# Results filed as inconclusive are left out. Activity calls are given as the source filed them. How the source made its calls, unless noted: active means hit-call score of the fitted dose curve at least 0.9, where 1 is the maximum; inactive means score below 0.9.
# Experiments:
# [1] = ATG_CRE_CIS: Attagene CIS-FACTORIAL HepG2 Assay for human cAMP Responsive Element (CRE) binding protein 3 (AID 2282926); conditions: HepG2 CRE cis-reporter, Attagene multiplexed mRNA; actives raise or lower the signal
# Summary of the method: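 Endogenous CRE-binding activity in HepG2 is reported through a cis-regulated transfected reporter. Following a day of exposure, mRNA levels are determined by reverse transcription PCR and fluorescent fragment analysis; fits run in both directions versus DMSO.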
# [2] = target: Aryl hydrocarbon receptor (Homo sapiens) (UniProt P35869); assay: ATG_Ahr_CIS: Attagene CIS-FACTORIAL HepG2 Assay for human Aryl Hydrocarbon Receptor (Ahr) (AID 2282930); conditions: HepG2 AhR cis-factorial reporter transcription; actives raise or lower the signal
# Sequence of Aryl hydrocarbon receptor (Homo sapiens) (P35869 whole entry, looked up): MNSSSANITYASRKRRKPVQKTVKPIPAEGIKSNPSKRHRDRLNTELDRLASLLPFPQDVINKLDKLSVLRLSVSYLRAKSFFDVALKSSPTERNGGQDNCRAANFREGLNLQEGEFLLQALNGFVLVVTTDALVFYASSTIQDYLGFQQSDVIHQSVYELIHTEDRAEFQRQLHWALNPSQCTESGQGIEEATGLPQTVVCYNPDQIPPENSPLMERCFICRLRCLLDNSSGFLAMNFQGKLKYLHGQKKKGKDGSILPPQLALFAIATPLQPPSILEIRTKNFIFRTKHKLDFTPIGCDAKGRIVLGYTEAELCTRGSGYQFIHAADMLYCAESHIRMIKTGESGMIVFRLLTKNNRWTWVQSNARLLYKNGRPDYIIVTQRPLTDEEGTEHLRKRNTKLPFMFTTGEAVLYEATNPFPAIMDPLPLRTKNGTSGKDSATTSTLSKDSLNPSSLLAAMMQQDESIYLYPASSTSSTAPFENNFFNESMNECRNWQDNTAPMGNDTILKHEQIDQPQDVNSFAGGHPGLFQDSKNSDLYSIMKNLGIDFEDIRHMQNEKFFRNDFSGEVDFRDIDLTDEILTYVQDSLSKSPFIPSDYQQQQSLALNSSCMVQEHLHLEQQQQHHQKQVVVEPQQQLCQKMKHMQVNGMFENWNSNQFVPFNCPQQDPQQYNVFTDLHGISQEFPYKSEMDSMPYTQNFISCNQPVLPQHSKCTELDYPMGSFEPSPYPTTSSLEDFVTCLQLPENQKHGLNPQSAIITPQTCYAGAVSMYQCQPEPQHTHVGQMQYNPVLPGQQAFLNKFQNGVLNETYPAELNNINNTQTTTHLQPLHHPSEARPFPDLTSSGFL
# Summary of the method: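 HepG2, transient MRTU (cis) transfection, 24 h exposure. RNA → cDNA → PCR → 6-FAM primer extension → HpaI 2 h 37 C → CE. Fit: bidirectional, DMSO baseline.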
# [3] = target: Hepatocyte nuclear factor 3-beta (Homo sapiens) (UniProt Q9Y261); assay: ATG_FoxA2_CIS: Attagene CIS-FACTORIAL HepG2 Assay for human Forkhead box A2 (FOXA2) (AID 2282942); conditions: HepG2 cis-reporter transcription factor activity, 24 h; actives raise or lower the signal
# Summary of the method: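 Measured: reporter mRNA induction or loss in HepG2 transiently carrying multiple cis-regulated reporter units, 24 h after dosing. Quantified by RT-PCR plus capillary electrophoresis, normalised to DMSO.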
# [4] = target: Paired box protein Pax-6 (Homo sapiens) (UniProt P26367); assay: ATG_Pax6_CIS: Attagene CIS-FACTORIAL HepG2 Assay for human Paired Box 6 (PAX6) (AID 2282956); conditions: HepG2 CIS-FACTORIAL PAX6 reporter transcription, RNA readout; actives raise or lower the signal
# Sequence of Paired box protein Pax-6 (Homo sapiens) (P26367 whole entry, looked up): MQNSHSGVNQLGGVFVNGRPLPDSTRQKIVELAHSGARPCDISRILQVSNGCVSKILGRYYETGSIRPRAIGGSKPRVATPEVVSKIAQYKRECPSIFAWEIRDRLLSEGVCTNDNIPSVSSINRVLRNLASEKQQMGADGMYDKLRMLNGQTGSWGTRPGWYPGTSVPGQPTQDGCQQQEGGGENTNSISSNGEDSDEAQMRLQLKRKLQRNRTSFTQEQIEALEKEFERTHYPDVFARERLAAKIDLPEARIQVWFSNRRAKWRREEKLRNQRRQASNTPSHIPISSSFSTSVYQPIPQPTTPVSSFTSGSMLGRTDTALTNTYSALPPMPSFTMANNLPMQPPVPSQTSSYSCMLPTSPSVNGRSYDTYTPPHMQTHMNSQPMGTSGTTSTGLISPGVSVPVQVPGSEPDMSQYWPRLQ
# Summary of the method: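 HepG2 cells transiently transfected with multiplexed cis-promoter reporter units (endogenous TF activity) were dosed for 24 h. Reporter mRNA was quantified by RT-PCR, 6-FAM labeling, HpaI digestion and capillary electrophoresis; bidirectional fitting versus DMSO baseline.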
# [5] = target: Transcription factor Sp1 (Homo sapiens) (UniProt P08047); assay: ATG_Sp1_CIS: Attagene CIS-FACTORIAL HepG2 Assay for human Specificity Protein 1 (Sp1) (AID 2282961); conditions: HepG2 Sp1 cis-reporter transcription, actives raise or lower the signal
# Sequence of Transcription factor Sp1 (Homo sapiens) (P08047 whole entry, looked up, the tested form may be a part): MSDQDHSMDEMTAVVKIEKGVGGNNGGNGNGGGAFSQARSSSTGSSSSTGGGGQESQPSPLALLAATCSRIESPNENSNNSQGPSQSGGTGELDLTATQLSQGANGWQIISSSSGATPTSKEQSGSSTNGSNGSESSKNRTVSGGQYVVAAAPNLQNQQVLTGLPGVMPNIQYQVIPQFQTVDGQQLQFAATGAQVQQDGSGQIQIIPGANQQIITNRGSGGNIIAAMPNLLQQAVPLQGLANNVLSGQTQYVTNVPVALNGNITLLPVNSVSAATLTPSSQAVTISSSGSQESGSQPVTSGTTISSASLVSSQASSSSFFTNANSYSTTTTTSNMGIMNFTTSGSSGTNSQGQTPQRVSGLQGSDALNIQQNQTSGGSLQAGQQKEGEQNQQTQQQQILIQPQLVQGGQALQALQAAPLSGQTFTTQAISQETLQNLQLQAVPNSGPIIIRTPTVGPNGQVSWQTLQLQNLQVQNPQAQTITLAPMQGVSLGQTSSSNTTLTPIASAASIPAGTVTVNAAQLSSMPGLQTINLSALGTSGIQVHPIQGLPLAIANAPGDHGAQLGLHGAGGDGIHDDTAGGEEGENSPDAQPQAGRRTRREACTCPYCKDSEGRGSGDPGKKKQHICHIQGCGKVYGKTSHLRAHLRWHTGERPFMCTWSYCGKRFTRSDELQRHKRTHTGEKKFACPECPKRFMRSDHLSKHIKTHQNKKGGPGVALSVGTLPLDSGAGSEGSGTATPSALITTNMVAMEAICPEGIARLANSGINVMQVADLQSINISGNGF
# Summary of the method: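 Endpoint reflects endogenous Sp1 transcriptional activity, not an exogenous fusion protein: HepG2 cells with transfected cis-regulated reporters, 24 h dosing, RT-PCR/capillary electrophoresis mRNA read-out, DMSO-normalised bidirectional fit.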
# [6] = ATG_SREBP_CIS: Attagene CIS-FACTORIAL HepG2 Assay for human Sterol Regulatory Element Binding (SREBP) (AID 2282962); conditions: HepG2 Attagene cis-factorial SREBP reporter, mRNA; actives raise or lower the signal
# Summary of the method: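 HepG2 cells transiently transfected with multiplexed cis-element reporter units report endogenous transcription factor activity. After 24 h of chemical exposure, reporter mRNA was quantified by RT-PCR, 6-FAM labelling, HpaI digestion and capillary electrophoresis; bidirectional fits used DMSO as baseline.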
# [7] = target: Signal transducer and activator of transcription 3 (Homo sapiens) (UniProt P40763); assay: ATG_STAT3_CIS: Attagene CIS-FACTORIAL HepG2 Assay for human Signal Transducer and Activator of Transcription 3 (STAT3) (AID 2282963); conditions: HepG2, Attagene cis-factorial STAT3 reporter transcription; actives raise or lower the signal
# Sequence of Signal transducer and activator of transcription 3 (Homo sapiens) (P40763 whole entry, looked up): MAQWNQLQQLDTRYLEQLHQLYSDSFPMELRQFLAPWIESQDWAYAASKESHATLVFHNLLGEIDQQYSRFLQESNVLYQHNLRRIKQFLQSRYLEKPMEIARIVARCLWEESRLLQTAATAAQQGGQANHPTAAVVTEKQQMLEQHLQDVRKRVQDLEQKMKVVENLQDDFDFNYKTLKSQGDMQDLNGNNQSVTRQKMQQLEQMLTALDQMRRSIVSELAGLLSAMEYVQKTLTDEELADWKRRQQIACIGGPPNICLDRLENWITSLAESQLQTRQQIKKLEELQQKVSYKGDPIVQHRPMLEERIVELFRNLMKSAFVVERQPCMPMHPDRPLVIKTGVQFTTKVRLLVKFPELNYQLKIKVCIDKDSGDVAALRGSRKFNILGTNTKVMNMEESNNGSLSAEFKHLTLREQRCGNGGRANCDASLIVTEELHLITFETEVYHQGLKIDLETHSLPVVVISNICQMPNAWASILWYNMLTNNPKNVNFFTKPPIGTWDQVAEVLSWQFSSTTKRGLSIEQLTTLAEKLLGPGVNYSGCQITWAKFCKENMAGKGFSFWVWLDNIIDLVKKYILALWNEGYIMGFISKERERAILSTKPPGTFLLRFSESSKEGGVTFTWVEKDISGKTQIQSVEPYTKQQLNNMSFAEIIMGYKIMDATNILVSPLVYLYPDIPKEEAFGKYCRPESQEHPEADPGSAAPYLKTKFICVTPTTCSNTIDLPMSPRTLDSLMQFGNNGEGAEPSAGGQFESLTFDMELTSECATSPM
# Summary of the method: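 After a 24 h compound incubation, total RNA from MRTU-transfected HepG2 cells was converted to cDNA and reporter sequences PCR-amplified, labelled and profiled by capillary electrophoresis. Gain and loss of signal were referenced to DMSO.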
# [8] = ATG_TA_CIS: Attagene CIS-FACTORIAL HepG2 Assay for human TA Basal Promoter (AID 2282964); conditions: HepG2 Attagene CIS-factorial TA basal promoter reporter; actives raise or lower the signal
# Summary of the method: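 Background-control readout: TA basal promoter reporter mRNA, fitted in both directions relative to DMSO. Measured by RT-PCR and capillary electrophoresis 24 hours after treating HepG2 human liver cells transiently carrying multiplexed cis-regulated reporter constructs.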
# [9] = ATG_TCF_b_cat_CIS: Attagene CIS-FACTORIAL HepG2 Assay for human T-Cell-Factor with beta-catenin (TCF/b-cat) (AID 2282965); conditions: HepG2 TCF/beta-catenin cis-reporter transcription, actives raise or lower the signal
# Summary of the method: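 Measured: reporter mRNA in HepG2 transiently transfected with cis-promoter reporter units, 24 h after chemical addition. Fitting was bidirectional, DMSO as negative control.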
# [10] = ATG_TAL_CIS: Attagene CIS-FACTORIAL HepG2 Assay for human TAL Basal Promoter (AID 2282966); conditions: HepG2 Attagene cis-factorial TAL promoter reporter; actives raise or lower the signal;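 further: background control endpoint measuring basal TAL promoter reporter mRNA not a specific factor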
# Summary of the method: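 In this cell-based multiplex, HepG2 liver cells bearing cis-promoter reporter constructs are dosed for 24 hours. Total RNA is reverse-transcribed and amplified, labelled fragments are sized by capillary electrophoresis, and signal changes are fitted bidirectionally versus DMSO.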
# [11] = ATG_TGFb_CIS: Attagene CIS-FACTORIAL HepG2 Assay for human Transforming Growth Factor (TGF) (AID 2282967); conditions: HepG2 Attagene CIS TGFb reporter, mRNA transcription; actives raise or lower the signal
# Summary of the method: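 Endogenous TGFB1-linked transcription factor activity read as reporter mRNA via RT-PCR and capillary electrophoresis, 24 h after dosing transiently transfected HepG2 cells. Gain or loss of signal fitted relative to DMSO.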
# [12] = ATG_VDRE_CIS: Attagene CIS-FACTORIAL HepG2 Assay for human Vitamin D Receptor Element (VDRE) (AID 2282968); conditions: HepG2 VDRE cis-reporter transcription, actives raise or lower the signal
# Summary of the method: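 In transiently transfected HepG2 liver cells, gain or loss of reporter mRNA after 24 h exposure is scored relative to DMSO, using fluorescence detection by capillary electrophoresis of RT-PCR products.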
# [13] = target: X-box-binding protein 1 (Homo sapiens) (UniProt P17861); assay: ATG_Xbp1_CIS: Attagene CIS-FACTORIAL HepG2 Assay for human X-box Binding Protein 1 (XBP1) (AID 2282972); conditions: HepG2 XBP1 cis-element reporter, Attagene multiplex; actives raise or lower the signal
# Sequence of X-box-binding protein 1 (Homo sapiens) (P17861 whole entry, looked up): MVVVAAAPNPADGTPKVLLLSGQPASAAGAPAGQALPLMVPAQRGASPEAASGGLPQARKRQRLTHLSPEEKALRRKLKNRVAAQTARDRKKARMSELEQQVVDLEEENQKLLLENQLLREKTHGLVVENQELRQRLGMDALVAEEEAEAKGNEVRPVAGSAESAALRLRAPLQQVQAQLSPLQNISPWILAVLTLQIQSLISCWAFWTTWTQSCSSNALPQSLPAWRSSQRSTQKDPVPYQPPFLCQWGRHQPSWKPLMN
# Summary of the method: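 HepG2 cells transiently transfected with cis-regulated multiple reporter transcription units; endogenous transcription factor activity measured 24 hours after chemical dosing. Reporter mRNA quantified by RT-PCR, 6-FAM primer extension, HpaI digestion and capillary electrophoresis; bidirectional fitting versus DMSO.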
# [14] = ATG_M_32_TRANS: Attagene TRANS-FACTORIAL HepG2 Assay for M32 Transcription Factor (Internal Marker) (AID 2282984; active means hit-call score of the fitted dose curve at least 0.9, where 1 is the maximum;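 further: transcript level of a background control reporter unit measured by RT-PCR and capillary electrophoresis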); conditions: HepG2 Attagene TRANS M32 internal marker reporter
# Summary of the method: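 Using transiently transfected HepG2 cells exposed to test chemicals for 24 h, reporter transcripts are converted to labelled cDNA fragments and quantified by capillary electrophoresis. DMSO defines the activity baseline.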
# [15] = target: Transcriptional activator Myb (Homo sapiens) (UniProt P10242); assay: ATG_Myb_CIS: Attagene CIS-FACTORIAL HepG2 Assay for human Myeloblastosis (Myb) Proto-Oncogene Transcription Factor (AID 2282986); conditions: HepG2 Attagene CIS-FACTORIAL Myb reporter transcription; actives raise or lower the signal
# Sequence of Transcriptional activator Myb (Homo sapiens) (P10242 whole entry, looked up): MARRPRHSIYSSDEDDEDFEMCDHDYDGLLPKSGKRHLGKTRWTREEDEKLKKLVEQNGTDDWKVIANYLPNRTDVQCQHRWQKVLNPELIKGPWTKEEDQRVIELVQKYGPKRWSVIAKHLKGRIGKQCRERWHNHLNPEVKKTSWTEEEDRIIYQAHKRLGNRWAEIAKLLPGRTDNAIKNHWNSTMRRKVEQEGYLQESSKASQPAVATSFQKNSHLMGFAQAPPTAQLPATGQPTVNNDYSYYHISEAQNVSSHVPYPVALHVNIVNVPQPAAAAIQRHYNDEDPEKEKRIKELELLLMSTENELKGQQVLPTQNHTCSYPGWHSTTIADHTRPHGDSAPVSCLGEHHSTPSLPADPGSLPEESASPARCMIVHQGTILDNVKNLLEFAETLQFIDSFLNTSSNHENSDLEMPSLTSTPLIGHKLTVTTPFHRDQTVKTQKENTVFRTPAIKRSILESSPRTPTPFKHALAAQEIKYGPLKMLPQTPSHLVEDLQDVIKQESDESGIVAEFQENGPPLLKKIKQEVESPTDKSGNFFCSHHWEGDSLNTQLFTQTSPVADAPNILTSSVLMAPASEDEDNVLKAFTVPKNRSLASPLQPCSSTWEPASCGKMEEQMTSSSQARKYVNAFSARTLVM
# Summary of the method: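 In this HepG2 transient-transfection format, cis-regulated reporter mRNA is quantified 24 h post-dosing by RT-PCR with capillary electrophoresis, fitted bidirectionally to DMSO baseline.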
# [16] = target: Nuclear respiratory factor 1 (Homo sapiens) (UniProt Q16656); assay: ATG_NRF1_CIS: Attagene CIS-FACTORIAL HepG2 Assay for human Nuclear Respiratory Factor 1 (NRF1) Orphan Gene (AID 2282987); conditions: HepG2 NRF1 cis-element reporter, Attagene multiplex; actives raise or lower the signal
# Sequence of Nuclear respiratory factor 1 (Homo sapiens) (Q16656 whole entry, looked up): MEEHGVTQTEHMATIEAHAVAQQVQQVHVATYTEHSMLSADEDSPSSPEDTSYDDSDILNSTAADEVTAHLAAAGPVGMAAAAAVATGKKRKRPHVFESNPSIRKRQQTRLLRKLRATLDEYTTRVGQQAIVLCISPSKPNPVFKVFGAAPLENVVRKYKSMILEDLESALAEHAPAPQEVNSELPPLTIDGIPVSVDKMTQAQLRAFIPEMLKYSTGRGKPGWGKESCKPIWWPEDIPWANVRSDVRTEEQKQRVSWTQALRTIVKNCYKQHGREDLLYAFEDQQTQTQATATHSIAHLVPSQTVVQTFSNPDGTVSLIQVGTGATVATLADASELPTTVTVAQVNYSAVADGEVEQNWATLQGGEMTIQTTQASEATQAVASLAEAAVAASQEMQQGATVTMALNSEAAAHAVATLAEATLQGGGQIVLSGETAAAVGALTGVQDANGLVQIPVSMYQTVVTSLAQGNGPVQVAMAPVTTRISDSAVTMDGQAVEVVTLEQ
# Summary of the method: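 Using DMSO as baseline, gain- or loss-of-signal was fitted for reporter mRNA levels in HepG2 cells transiently transfected with cis-regulated reporter units. Samples were taken 24 h after dosing and read by RT-PCR with capillary electrophoresis.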
# [17] = ATG_NFI_CIS: Attagene CIS-FACTORIAL HepG2 Assay for human Nuclear Factor I (NFI) (AID 2282989); conditions: HepG2 cis-regulatory reporter, NFI response element transcription; actives raise or lower the signal
# Summary of the method: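 Reporter transcripts were measured by RT-PCR with fluorescent primer extension and capillary electrophoresis 24 h post-treatment. HepG2 cells carried transiently transfected cis-regulated reporter constructs reporting endogenous factor activity; gain or loss fitted against DMSO baseline.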
# [18] = target: Myc proto-oncogene protein (Homo sapiens) (UniProt P01106); assay: ATG_Myc_CIS: Attagene CIS-FACTORIAL HepG2 Assay for human Myelocytomatosis (Myc) Proto-Oncogene Transcription Factor (AID 2282990); conditions: HepG2, Attagene cis-reporter transcription factor activity; actives raise or lower the signal
# Sequence of Myc proto-oncogene protein (Homo sapiens) (P01106 whole entry, looked up): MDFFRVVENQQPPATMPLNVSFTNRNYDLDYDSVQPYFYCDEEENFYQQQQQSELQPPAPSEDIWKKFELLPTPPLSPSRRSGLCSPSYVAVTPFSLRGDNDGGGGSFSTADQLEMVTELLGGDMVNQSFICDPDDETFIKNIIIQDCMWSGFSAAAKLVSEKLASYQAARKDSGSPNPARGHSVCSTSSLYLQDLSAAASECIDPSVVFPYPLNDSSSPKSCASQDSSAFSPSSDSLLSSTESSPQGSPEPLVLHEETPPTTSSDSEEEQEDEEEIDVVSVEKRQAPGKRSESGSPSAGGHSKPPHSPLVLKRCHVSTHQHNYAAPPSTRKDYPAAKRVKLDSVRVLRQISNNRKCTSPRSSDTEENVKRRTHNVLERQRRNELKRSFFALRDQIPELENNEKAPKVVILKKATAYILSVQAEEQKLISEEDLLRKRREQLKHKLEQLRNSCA
# Summary of the method: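 Cells of the HepG2 human liver line bear multiple cis-driven reporter transcription units. Reporter mRNA after 24 h exposure is reverse-transcribed, amplified, labelled and resolved by capillary electrophoresis, with gain- or loss-of-signal fitting relative to DMSO.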
# [19] = ATG_NF_kB_CIS: Attagene CIS-FACTORIAL HepG2 Assay for human Nuclear Factor Kappa B (NF-kB) (AID 2282991); conditions: HepG2 Attagene cis-factorial NF-kB reporter mRNA; actives raise or lower the signal
# Summary of the method: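 Endpoint from a 52-component multiplexed HepG2 reporter panel: cis-regulated transcription units transiently transfected, 24 h dosing, reporter mRNA quantified by RT-PCR and capillary electrophoresis, scored as increase or decrease against DMSO.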
# [20] = ATG_Oct_MLP_CIS: Attagene CIS-FACTORIAL HepG2 Assay for human Octamer-Binding Transcription Factor (Oct) (AID 2282993); conditions: HepG2 Attagene cis-factorial Oct reporter, mRNA; actives raise or lower the signal
# Summary of the method: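 Readout is reporter transcript level from RT-PCR with fluorescent primer extension and capillary electrophoresis, fitted in both directions against DMSO. Transfected HepG2 reporter units report endogenous factor activity after 24 h dosing.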
structure (smiles),measurement,setting,value
O=CNC(N1CCN(C(NC=O)C(Cl)(Cl)Cl)CC1)C(Cl)(Cl)Cl (stereo not given),outcome,[1],inactive
same,outcome,[2],inactive
same,outcome,[3],inactive
same,outcome,[4],inactive
same,outcome,[5],inactive
same,outcome,[6],inactive
same,outcome,[7],inactive
same,outcome,[8],inactive
same,outcome,[9],inactive
same,outcome,[10],inactive
same,outcome,[11],inactive
same,AC50,[12],15.3 µM (active)
same,outcome,[13],inactive
same,outcome,[14],inactive
same,outcome,[15],inactive
same,outcome,[16],inactive
same,outcome,[17],inactive
same,outcome,[18],inactive
same,outcome,[19],inactive
same,outcome,[20],inactive
N#CCCCCC#N,outcome,[1],inactive
same,outcome,[2],inactive
same,outcome,[3],inactive
same,outcome,[4],inactive
same,outcome,[5],inactive
same,outcome,[6],inactive
same,outcome,[8],inactive
same,outcome,[9],inactive
same,outcome,[10],inactive
same,outcome,[11],inactive
same,outcome,[12],inactive
same,outcome,[15],inactive
same,outcome,[16],inactive
same,outcome,[17],inactive
same,outcome,[18],inactive
same,outcome,[20],inactive
CC(C)COP(=O)(OCC(C)C)OCC(C)C,outcome,[1],inactive
same,AC50,[2],73.3 µM (active)
same,outcome,[3],inactive
same,outcome,[5],inactive
same,outcome,[6],inactive
same,outcome,[7],inactive
same,outcome,[8],inactive
same,outcome,[9],inactive
same,outcome,[10],inactive
same,outcome,[11],inactive
same,AC50,[12],55.8 µM (active)
same,outcome,[13],inactive
same,outcome,[14],inactive
same,outcome,[15],inactive
same,outcome,[16],inactive
same,outcome,[17],inactive
same,outcome,[18],inactive
same,outcome,[19],inactive
same,outcome,[20],inactive
CN1C[C@H](C(=O)N[C@]2(C)O[C@@]3(O)[C@@H]4CCCN4C(=O)[C@H](Cc4ccccc4)N3C2=O)C=C2c3cccc4[nH]cc(c34)C[C@H]21,outcome,[1],inactive
same,outcome,[2],inactive
same,outcome,[5],inactive
same,AC50,[6],16.4 µM (active)
same,outcome,[7],inactive
same,outcome,[8],inactive
same,AC50,[9],94.2 µM (active)
same,outcome,[10],inactive
same,outcome,[11],inactive
same,AC50,[12],0.966 µM (active)
same,outcome,[13],inactive
same,outcome,[14],inactive
same,outcome,[15],inactive
same,outcome,[16],inactive
same,outcome,[17],inactive
same,outcome,[19],inactive
same,outcome,[20],inactive
CCC[N+](=O)[O-],outcome,[1],inactive
same,AC50,[2],68.9 µM (active)
same,outcome,[3],inactive
same,outcome,[4],inactive
same,outcome,[5],inactive
same,outcome,[6],inactive
same,outcome,[7],inactive
same,outcome,[8],inactive
same,outcome,[9],inactive
same,outcome,[10],inactive
same,outcome,[11],inactive
same,outcome,[12],inactive
same,outcome,[13],inactive
same,outcome,[14],inactive
same,outcome,[15],inactive
same,outcome,[16],inactive
same,outcome,[17],inactive
same,outcome,[18],inactive
same,outcome,[19],inactive
same,outcome,[20],inactive
O=C(O)COc1ccccc1,outcome,[1],inactive
same,outcome,[2],inactive
same,outcome,[3],inactive
same,outcome,[4],inactive
same,outcome,[5],inactive
same,outcome,[6],inactive
same,outcome,[7],inactive
same,outcome,[8],inactive
same,outcome,[9],inactive
same,outcome,[10],inactive
same,outcome,[11],inactive
same,outcome,[12],inactive
same,outcome,[13],inactive
same,outcome,[14],inactive
same,outcome,[15],inactive
same,outcome,[16],inactive
same,outcome,[17],inactive
same,outcome,[19],inactive
same,outcome,[20],inactive
c1ccc(P(c2ccccc2)c2ccccc2)cc1,outcome,[1],inactive
same,outcome,[2],inactive
same,outcome,[3],inactive
same,outcome,[4],inactive
same,outcome,[5],inactive
same,outcome,[6],inactive
same,outcome,[8],inactive
same,AC50,[9],158 µM (active)
same,outcome,[10],inactive
same,outcome,[11],inactive
same,outcome,[12],inactive
same,outcome,[13],inactive
same,outcome,[14],inactive
same,outcome,[15],inactive
same,outcome,[16],inactive
same,outcome,[17],inactive
same,outcome,[18],inactive
same,outcome,[19],inactive
same,outcome,[20],inactive
